From PubChem BioAssay (NCATS) come the findings set out here.

“And” between values parts separate entries of the source, which are not always exact repeats. Equal values may be shown once. Results filed as inconclusive are left out. The source made the active and inactive calls. Unless noted, the call rests on the fitted dose curve; in most records, active means well fitted curve in the direction sought with a large enough effect; inconclusive means small, poorly fitted or top-dose-only effect, or another doubt; inactive means no such curve, though single readings can be large; an effect the other way counts as inactive or inconclusive.

The nature of assay [1]: AP1 Signaling Pathway (AID 357; active means well fitted curve in either direction with a large enough effect, not every such curve was filed as active; further: on the % scale 0 is the no-effect control and ±100 the full control effect). In short, it runs like this: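 Modulation of EGF-driven AP-1 transcription was assessed with a beta-lactamase reporter in ME-180 cells. Compound and EC50 EGF were co-incubated 5 hours at 37 °C before 2.5-hour CCF4 loading at room temperature and dual-emission reading.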
The nature of assay [2]: NFAT Signaling Pathway (AID 444; active means well fitted curve in either direction with a large enough effect, not every such curve was filed as active;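 further: carbachol stimulus at about its EC50 of 1 µM final; on the % scale 0 is the no-effect control and ±100 the full control effect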). The conditions noted are these: Jurkat NFAT-bla M1, carbachol, beta-lactamase ratio, 5 h; at 17.2 µM (top of the series) unless noted. In a few lines:
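Jurkat cells with NFAT-driven β-lactamase reporter and co-expressed M1 receptor, stimulated with carbachol (final 1 uM, ~EC50), compound titration, 5 h at 37 °C. CCF4 loaded 1 h at RT; 460/530 nm ratio gave %activity and AC50.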

Assay [3] in a line: Stat Signaling Pathway (AID 446; active means well fitted curve in either direction with a large enough effect, not every such curve was filed as active;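 further: ME-180 cervical cancer cells given 40 pM IL-6 alongside compound; SIE-controlled beta-lactamase reporter measured as 460/530 nm FRET emission ratio; on the % scale 0 is the no-effect control and ±100 the full control effect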). In a few lines:
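Overnight-plated ME-180 cells bearing a STAT Inducible Element beta-lactamase reporter; 5 h co-exposure to compound and 40 pM IL-6; values normalized to 300 pM IL-6 and 125 nM JAK inhibitor controls.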

Assay [4] addresses Glucocorticoid receptor (Homo sapiens) (UniProt P04150). Put plainly: GR-GFP Redistribution (AID 450;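 active means compounds whose dose series gives a full or clear partial fitted curve of increased nuclear translocation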; further: potency means the concentration at half of the fitted maximal effect). The conditions noted are these: U2OS GR-GFP nuclear translocation, laser cytometry, 2 h.
For assay [5] the target is unchanged. Put plainly: GR-EFC Redistribution (AID 451; calls by dose curve; further: potency means the concentration at half of the fitted maximal effect). The conditions noted are these: CHO-K1 GR-EFC translocation, beta-gal luminescence, 2 h. In a few lines: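 CHO-K1 cells expressing nuclear EA and GR-ED fragments of b-gal; compounds titrated up to 46 uM final, 2 h at 37 C. GR nuclear translocation read as complemented b-gal luminescence after 1 h RT detection.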

In assay [6] the target is Mitogen-activated protein kinase 10 (Mus musculus) (UniProt Q61831). The assay is described as follows: JNK3 AlphaScreen Assay (AID 530; active means well fitted curve in either direction with a large enough effect, not every such curve was filed as active;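 further: kinase came from lysate of stimulated human HepG2 cells; signal reports phosphorylation of biotinylated GST-cJun 1-79 at Ser73 with 10 µM ATP; on the % scale 0 is the no-effect control and ±100 the full control effect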). In short, it runs like this: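 Activity was read by AlphaScreen after JNK3-containing HepG2 lysate (cytokine pre-activated) phosphorylated biotinylated GST-cJun with 10 uM ATP at room temperature. Phospho-Ser73 cJun antibody with Protein-A acceptor beads provided detection.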
(In general: Bead proximity is the source of the signal in Alpha formats.)

For assay [7], the target named is 3',5'-cyclic-AMP phosphodiesterase 4B (Homo sapiens) (UniProt Q07343). The assay is described as follows: qHTS Assay for Inhibitors of PDE-IV (AID 607; active means well fitted activation curve with a large enough effect in the main read-out, with a control signal flat, not every such curve was filed as active; further: % of control where 0% means no effect). In a few lines:
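Live HEK293 cells with a modified cyclic nucleotide-gated (CNG) channel report intracellular cAMP via membrane-potential dye fluorescence (ex 535/em 590 nm). Endogenous PDE-IV was targeted. Compounds were tested at up to 22.9 uM final; RO 20-1724 100 uM served as control.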
On the technique in general: Quantitative high-throughput screening tests each substance at several concentrations.

Assay [8] can be described thus: qHTS Assay for Lipid Storage Modulators (AID 1519; calls by dose curve). The conditions noted are these: Drosophila S3 cells, BODIPY lipid droplet/cell ratio, laser cytometry, cells loaded with oleic acid. In short, it runs like this:
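Cells seeded at 5,000 per well were treated with compounds over a concentration series and loaded with oleic acid (400 uM, as added). Lipid droplet fluorescence (488 nm excitation, 500-530 nm channel) was read by laser-scanning cytometry and normalized to 20 uM Triacsin C.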

For assay [9], the target named is ATP-dependent 6-phosphofructokinase (Trypanosoma brucei brucei) (UniProt O15648). Put plainly: qHTS Assay to Find Inhibitors of T. brucei phosphofructokinase: hit validation (AID 492961). In a few lines: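 Compounds titrated; %activity normalized to 0x and 1x enzyme controls, curve-fitted. Readout: ADP-Glo luminescence after 45 min room-temperature reaction of 1.25 nM PFK, 0.1 mM ATP, 0.5 mM F6P, pH 8.0.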

The target of assay [10] is Ubiquitin carboxyl-terminal hydrolase 1 (Homo sapiens) (UniProt O94782). The assay is described as follows: Inhibitors of USP1/UAF1: Pilot qHTS (AID 504865).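 Further: rhodamine fluorescence freed from ubiquitin-rhodamine substrate followed over time; top concentration of the series differs between compounds; on the % scale 0 is the no-effect control and ±100 the full control effect; nearly all actives have a fitted effect of over 35% in size.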 In short, it runs like this:
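USP1/UAF1 complex at 1 nM preincubated 15 min at room temperature with compound, then Ub-Rho substrate added at 150 nM final. Fluorescence (480/540 nm) read kinetically in 50 mM HEPES pH 7.8, 0.5 mM EDTA, 1 mM TCEP, 0.1 mg/ml BSA, 0.01% Tween-20.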

For assay [11], the target named is Luciferin 4-monooxygenase (Photinus pyralis) (UniProt P08659). The assay is described as follows: Biochemical firefly luciferase enzyme assay for NPC (AID 624030).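 Further: purified P. pyralis luciferase at 10 nM with luciferin and ATP substrate; 0% = DMSO and -100% = full luciferase inhibition by PTC124 control; nearly all actives have a fitted effect of over 70% in size.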 In a few lines:
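Purified P. pyralis luciferase at 10 nM in 50 mM Tris Acetate (final), luminescence read within 5 minutes of enzyme addition to compounds. Activity normalised to PTC124 versus DMSO; concentration-response curves classed by r2, magnitude and activity.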

A short description of assay [12]: qHTS profiling for inhibitors of Plasmodium falciparum proliferation (AID 504749).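 Further: 0% = DMSO vehicle and full inhibition = artemisinin control; nearly all actives have a fitted effect of over 60% in size.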 Conditions: P. falciparum in erythrocytes, SYBR Green DNA, 72 h, at 12.8 µM (top of the series). In short, it runs like this: (§1)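 Each compound contacts P. falciparum-infected red blood cells for 72 h at 37 C; lysis buffer (Tris, EDTA, saponin, Triton X, SYBR Green I) is added and fluorescence measured next morning; values normalized to controls.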

The next assay deals with C2A. The description is as above. Conditions: P. falciparum in erythrocytes, SYBR Green DNA, 72 h; series mostly up to 12.8 µM. In a few lines: as §1
A further assay has as its system CP191. The assay is described as above. Conditions: P. falciparum in erythrocytes, SYBR Green DNA, 72 h; series mostly up to 12.8 µM. In a few lines: as §1
A further assay relates to CP238. The assay is described as above. The conditions noted are these: P. falciparum in erythrocytes, SYBR Green DNA, 72 h; series mostly up to 12.8 µM. In short, it runs like this: as §1
The subject of the next assay is CP256. The assay is described as above. Conditions: P. falciparum in erythrocytes, SYBR Green DNA, 72 h; series mostly up to 12.8 µM. In a few lines: as §1
Another assay concerns FAB9. The assay is described as above. Conditions: P. falciparum in erythrocytes, SYBR Green DNA, 72 h; series mostly up to 12.8 µM. In short, it runs like this: as §1
Another assay has as its system JCK. Described as above. Conditions: P. falciparum in erythrocytes, SYBR Green DNA, 72 h; series mostly up to 12.8 µM. In short, it runs like this: as §1
For the next assay, the system named is SC27B. The assay is described as above. Conditions: P. falciparum in erythrocytes, SYBR Green DNA, 72 h; series mostly up to 12.8 µM. In short, it runs like this:
as §1

In assay [13] the target is Cytochrome P450 1A2 (Homo sapiens) (UniProt P05177). The assay is described as follows: p450-cyp1a2 (AID 410; calls by dose curve; further: potency means the concentration at half of the fitted maximal effect). In short, it runs like this: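 Luminescent demethylation readout: Luciferin-ME (100uM, equal to Km) turned over by 20nM CYP1A2 for 60 min at room temperature after NADPH regeneration addition, following 10 min compound preincubation. Normalization used 57 uM furafylline as full inhibition.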

[14] abbreviates: measured here: cell count channel max response.
Setting [15] is: measured here: lipid channel max response.

Sequence of Luciferin 4-monooxygenase (Photinus pyralis) (P08659 whole entry, looked up): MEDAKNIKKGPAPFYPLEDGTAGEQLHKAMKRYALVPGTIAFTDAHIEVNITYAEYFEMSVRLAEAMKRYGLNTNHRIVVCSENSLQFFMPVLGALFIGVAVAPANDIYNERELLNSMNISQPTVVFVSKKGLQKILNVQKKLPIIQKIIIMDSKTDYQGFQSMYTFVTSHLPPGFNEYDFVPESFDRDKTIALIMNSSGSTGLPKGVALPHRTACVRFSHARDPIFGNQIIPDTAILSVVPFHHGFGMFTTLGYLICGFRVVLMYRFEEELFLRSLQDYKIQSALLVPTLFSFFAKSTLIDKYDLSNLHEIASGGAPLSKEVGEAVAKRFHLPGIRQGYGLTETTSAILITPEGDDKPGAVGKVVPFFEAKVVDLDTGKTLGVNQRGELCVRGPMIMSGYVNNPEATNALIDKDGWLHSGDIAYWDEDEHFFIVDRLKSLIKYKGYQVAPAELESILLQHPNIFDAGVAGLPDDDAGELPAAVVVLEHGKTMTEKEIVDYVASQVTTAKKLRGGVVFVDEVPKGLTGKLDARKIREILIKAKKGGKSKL
Sequence of 3',5'-cyclic-AMP phosphodiesterase 4B (Homo sapiens) (Q07343 whole entry, looked up): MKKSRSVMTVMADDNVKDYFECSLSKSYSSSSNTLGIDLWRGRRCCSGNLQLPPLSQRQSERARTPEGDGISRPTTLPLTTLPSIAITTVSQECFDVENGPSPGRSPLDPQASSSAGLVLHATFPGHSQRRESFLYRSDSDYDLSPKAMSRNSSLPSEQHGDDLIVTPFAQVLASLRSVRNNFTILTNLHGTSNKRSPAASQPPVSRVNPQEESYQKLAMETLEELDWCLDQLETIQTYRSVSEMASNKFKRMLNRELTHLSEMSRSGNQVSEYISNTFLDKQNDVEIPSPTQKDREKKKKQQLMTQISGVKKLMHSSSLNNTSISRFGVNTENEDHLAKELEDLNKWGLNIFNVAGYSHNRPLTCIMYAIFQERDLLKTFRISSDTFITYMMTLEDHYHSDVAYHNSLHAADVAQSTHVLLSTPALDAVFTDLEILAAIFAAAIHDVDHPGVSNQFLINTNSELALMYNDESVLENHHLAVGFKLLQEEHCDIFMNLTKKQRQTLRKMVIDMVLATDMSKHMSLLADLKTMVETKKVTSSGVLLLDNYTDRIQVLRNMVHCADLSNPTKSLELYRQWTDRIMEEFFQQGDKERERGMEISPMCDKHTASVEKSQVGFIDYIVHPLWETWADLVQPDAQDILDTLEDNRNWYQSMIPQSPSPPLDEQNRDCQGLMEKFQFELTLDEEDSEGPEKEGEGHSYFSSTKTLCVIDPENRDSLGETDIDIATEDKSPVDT
Sequence of Ubiquitin carboxyl-terminal hydrolase 1 (Homo sapiens) (O94782 whole entry, looked up): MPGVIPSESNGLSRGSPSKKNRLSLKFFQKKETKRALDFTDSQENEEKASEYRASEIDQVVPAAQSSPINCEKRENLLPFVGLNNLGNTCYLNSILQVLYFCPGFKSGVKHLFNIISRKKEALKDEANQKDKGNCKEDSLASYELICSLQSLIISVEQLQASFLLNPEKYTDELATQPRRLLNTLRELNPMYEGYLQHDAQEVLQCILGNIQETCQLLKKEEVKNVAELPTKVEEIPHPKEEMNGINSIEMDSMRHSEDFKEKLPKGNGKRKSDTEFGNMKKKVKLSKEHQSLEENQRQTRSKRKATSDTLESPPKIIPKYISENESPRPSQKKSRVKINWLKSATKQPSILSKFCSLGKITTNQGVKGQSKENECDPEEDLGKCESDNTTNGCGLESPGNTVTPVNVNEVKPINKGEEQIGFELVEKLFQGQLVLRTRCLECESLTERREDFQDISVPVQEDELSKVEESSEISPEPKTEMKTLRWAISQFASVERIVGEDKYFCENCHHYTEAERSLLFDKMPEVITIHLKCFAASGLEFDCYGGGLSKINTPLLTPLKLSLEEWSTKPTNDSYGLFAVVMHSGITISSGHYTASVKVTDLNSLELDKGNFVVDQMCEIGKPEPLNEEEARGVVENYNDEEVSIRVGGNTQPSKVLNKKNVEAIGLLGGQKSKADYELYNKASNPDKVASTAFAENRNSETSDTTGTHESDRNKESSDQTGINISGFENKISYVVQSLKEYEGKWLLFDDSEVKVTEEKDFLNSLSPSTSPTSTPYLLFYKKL
Sequence of ATP-dependent 6-phosphofructokinase (Trypanosoma brucei brucei) (O15648 whole entry, looked up): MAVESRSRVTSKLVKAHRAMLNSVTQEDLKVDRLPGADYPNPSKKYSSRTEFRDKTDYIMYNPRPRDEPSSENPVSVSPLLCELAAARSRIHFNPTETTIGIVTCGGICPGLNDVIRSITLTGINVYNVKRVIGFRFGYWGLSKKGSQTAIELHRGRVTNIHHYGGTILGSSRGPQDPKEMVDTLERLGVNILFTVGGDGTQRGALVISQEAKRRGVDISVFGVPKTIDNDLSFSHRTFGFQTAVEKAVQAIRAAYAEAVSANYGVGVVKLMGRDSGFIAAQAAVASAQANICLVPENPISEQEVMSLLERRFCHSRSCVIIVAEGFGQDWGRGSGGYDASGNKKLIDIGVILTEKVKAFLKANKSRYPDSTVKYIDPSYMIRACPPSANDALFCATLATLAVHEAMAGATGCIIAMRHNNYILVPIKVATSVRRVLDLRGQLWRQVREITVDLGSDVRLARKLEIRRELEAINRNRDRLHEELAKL
Sequence of Glucocorticoid receptor (Homo sapiens) (P04150 whole entry, looked up, the tested form may be a part): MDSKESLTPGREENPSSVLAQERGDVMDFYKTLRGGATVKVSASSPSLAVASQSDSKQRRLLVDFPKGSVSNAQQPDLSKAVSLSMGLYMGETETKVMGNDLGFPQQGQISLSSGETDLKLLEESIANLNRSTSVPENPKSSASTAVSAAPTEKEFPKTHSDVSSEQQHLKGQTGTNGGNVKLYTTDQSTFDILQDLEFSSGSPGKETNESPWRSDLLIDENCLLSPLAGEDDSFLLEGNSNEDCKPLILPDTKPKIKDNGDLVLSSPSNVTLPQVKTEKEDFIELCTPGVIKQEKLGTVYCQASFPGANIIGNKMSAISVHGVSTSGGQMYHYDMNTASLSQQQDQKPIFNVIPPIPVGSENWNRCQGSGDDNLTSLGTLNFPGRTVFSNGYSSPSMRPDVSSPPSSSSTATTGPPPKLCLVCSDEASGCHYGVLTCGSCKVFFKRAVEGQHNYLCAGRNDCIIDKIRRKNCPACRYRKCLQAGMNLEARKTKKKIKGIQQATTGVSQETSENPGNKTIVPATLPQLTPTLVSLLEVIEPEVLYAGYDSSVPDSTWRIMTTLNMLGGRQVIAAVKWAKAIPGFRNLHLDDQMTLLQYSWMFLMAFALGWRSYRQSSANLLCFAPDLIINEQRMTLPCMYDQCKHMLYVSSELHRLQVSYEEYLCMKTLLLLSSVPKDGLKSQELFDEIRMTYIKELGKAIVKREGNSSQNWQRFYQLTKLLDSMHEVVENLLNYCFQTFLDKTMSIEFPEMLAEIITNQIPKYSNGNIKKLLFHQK
Sequence of Cytochrome P450 1A2 (Homo sapiens) (P05177 whole entry, looked up): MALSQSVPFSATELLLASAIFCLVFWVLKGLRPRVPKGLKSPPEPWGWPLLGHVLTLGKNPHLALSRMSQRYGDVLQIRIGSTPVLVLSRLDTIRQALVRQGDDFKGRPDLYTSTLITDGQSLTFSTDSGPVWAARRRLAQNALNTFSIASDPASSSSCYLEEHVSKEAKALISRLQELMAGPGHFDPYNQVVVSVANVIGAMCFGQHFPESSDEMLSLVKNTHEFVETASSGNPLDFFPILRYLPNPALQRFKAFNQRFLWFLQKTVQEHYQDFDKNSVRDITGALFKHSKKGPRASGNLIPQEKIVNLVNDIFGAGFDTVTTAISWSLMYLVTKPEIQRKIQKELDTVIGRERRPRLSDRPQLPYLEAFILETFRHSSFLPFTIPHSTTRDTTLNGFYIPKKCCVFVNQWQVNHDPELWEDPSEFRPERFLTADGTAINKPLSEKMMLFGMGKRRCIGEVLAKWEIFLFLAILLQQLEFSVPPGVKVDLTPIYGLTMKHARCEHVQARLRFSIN

In the case of `CCCCC[C@H](O)/C=C\[C@H]1[C@H](C/C=C\CCCC(=O)O)[C@@H](O)C[C@H]1O` (tested in a mixture with another compound), the compound was classed as inactive in [1], in assay [3], in assay [7] and in [9]. Besides, the activity change, negative = inhibition in assay [2] was 11.1% (inactive); in [8] (at 25.7 µM (top of the series)), -0.941% (inactive). In addition, the Potency in assay [4] and in assay [5] was > 20.6 µM (inactive) throughout. Also, the Potency entry (in assay [6]; in assay [10]; in assay [11]; in the assay on C2A; in the assay with CP191; with CP238) was “inactive” each time. For the same compound, the Potency entry in the assay on CP256, in the assay on FAB9, in the assay with JCK and with SC27B was “inactive” throughout. Besides, the max response amounted to 14.3% in assay [8] (setting [14]) and 13.4% in assay [8] (setting [15]). Besides, the activity, negative = inhibition in [12] (parasite line A) was -9.08% (inactive); in assay [12] (parasite line B), -0.0944% (inactive).

For the compound `O[C@@](CCN1CCCC1)(c1ccccc1)C1CCCCC1`, the compound was called inactive in assay [1], in assay [3] and in assay [9]. The activity change, negative = inhibition is -61.1% (active) in [2] and -0.986% (inactive) in assay [8] (at 25.7 µM (top of the series)). The Potency in assay [4] and in assay [5] was > 20.6 µM (inactive) in each case. Besides, the Potency result (in [6]; in assay [10]; in assay [11]; with C2A; in the assay with CP191; with CP238) was “inactive” each time. The Potency entry in the assay with CP256, with FAB9, in the assay on JCK and in the assay on SC27B was “inactive” each time. For the same compound, the max response in assay [8] (setting [14]) was -8.38%; in assay [8] (setting [15]), -9.51%. The activity, negative = inhibition in assay [12] (parasite line A) is -9.23% (inactive).

For `NC[C@@H]1O[C@H](O[C@@H]2[C@H](O[C@@H]3O[C@H](CO)[C@@H](O)[C@@H]3O)[C@@H](O)[C@@H](N)C[C@H]2N)[C@@H](N)[C@H](O)[C@@H]1O`, the call in assay [1], in [3], in assay [7] and in assay [9] was inactive. In addition, the activity change, negative = inhibition in assay [2] was -8.79% (inactive); in assay [8] (at 25.7 µM (top of the series)), -2.12% (inactive). The Potency in assay [4] and in [5] was > 20.6 µM (inactive) each time. Further, the Potency entry (in assay [6]; in [10]; in assay [11]; in the assay with C2A; in the assay on CP191; with CP238) was “inactive” in each case. Further, the Potency entry in the assay with CP256, with FAB9, in the assay with JCK and in the assay on SC27B was “inactive” throughout. For the same compound, the max response was -8.12% in [8] (setting [14]) and -11.1% in assay [8] (setting [15]). Besides, the activity, negative = inhibition in [12] (parasite line A) was -3.69% (inactive); in assay [12] (parasite line B), 2.48% (inactive).

Turning to `O=C(c1cc(C(F)(F)F)cc(C(F)(F)F)c1)N1CCC[C@@]2(CCN(c3ccccn3)C2)C1`, the compound was called inactive in [1] and in assay [3]. The figures for the Potency in assay [13] and in assay [5] were 25.1 µM (active) and > 46 µM (inactive), respectively. In addition, in assay [6], the Potency entry was “inactive”. In addition, the activity change, negative = inhibition in assay [8] (at 57.5 µM (top of the series)) was -14.3% (inactive). Besides, the max response was -3.88% in assay [8] (setting [14]) and -16.6% in assay [8] (setting [15]).

Take `C1CCN2C[C@@H]3C[C@@H](CN4CCCC[C@H]34)[C@H]2C1`: the compound was classed as inactive in [1], in assay [3], in [7] and in assay [9]. The activity change, negative = inhibition in [2] is -16.7% (inactive); in [8] (at 25.7 µM (top of the series)), -1.82% (inactive). The Potency was > 20.6 µM (inactive) and > 46 µM (inactive) in assay [4]; > 20.6 µM (inactive) and > 46 µM (inactive) in assay [5]. Besides, the Potency result (in assay [6]; in assay [10]; in assay [11]; in the assay with C2A; in the assay on CP191; in the assay on CP238) was “inactive” each time. Also, the Potency entry with CP256, in the assay with FAB9, in the assay with JCK and with SC27B was “inactive” throughout. For the same compound, the results for the max response in assay [8] (setting [14]) and in [8] (setting [15]) were -3.93% and -5.58%, respectively. Besides, the activity, negative = inhibition in assay [12] (parasite line A) is 5.24% (inactive); in assay [12] (parasite line B), 14.7% (inactive).
